# Data taken from PubChem BioAssay AID463198 (Broad Institute, 2010).
# This is one part of the list. Values without a mark were called inactive. Calls of active or inactive are those of the source.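 Rule for the calls: active = fitted AC50 no greater than ten times the top concentration tested (cut at about 17 µM in these data); inconclusive = flat fit with 30 to 70% signal change, or an unreliable fit; inactive = AC50 beyond ten times the top concentration tested.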
# Assay: compound competition with acridine orange for DNA – biochemical, fluorescence polarization, cell-free, counter-screen for LANA–histone interaction inhibitor project, dose response (AID 463198)
# Details: acridine orange-DNA binding
row,SMILES,AC50
1,CN1C(=O)c2cccc3c(N)ccc(c23)C1=O,7.65 µM (active)
2,Cc1nn(C)cc1N1C(=O)c2cccc3c(N)ccc(c23)C1=O,4.91 µM (active)
3,COc1ccc(C2C=C(c3ccc(Br)cc3)Nc3nc(NS(C)(=O)=O)nn32)cc1 (centres undefined),> 35 µM
4,O=S(=O)(Nc1cc(Cl)ccc1N1CCOCC1)c1ccccc1Cl,> 35 µM
